AmpC inh det = Promiscuous and Specific Inhibitors of AmpC Beta-Lactamase (assay with detergent); 0.09% of 71,000 active; Potency, µM (series often up to 28.7 µM), for inactives: at the highest dose activity change, negative = inhibition; purified AmpC, nitrocefin hydrolysis with detergent; P00811; active = well fitted curve in the direction sought with a large enough effect; inconclusive = small, poorly fitted or top-dose-only effect; also: % is scaled to controls: 0 for no effect and ±100 for the full control effect
Target sequence (P00811 whole entry, looked up): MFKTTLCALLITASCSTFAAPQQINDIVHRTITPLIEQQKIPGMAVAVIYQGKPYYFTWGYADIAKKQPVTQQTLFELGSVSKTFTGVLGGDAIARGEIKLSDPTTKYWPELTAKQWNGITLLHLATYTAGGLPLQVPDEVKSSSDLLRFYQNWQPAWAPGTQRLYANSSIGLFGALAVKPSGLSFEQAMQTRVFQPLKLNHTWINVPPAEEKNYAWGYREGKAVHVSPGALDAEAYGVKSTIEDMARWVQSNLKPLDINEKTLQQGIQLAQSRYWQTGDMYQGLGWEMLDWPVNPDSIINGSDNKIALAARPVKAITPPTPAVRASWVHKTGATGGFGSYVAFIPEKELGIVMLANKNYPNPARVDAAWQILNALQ
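E. coli AmpC (5.3 nM) in 20 mM phosphate pH 7.0 with 0.01% Triton X-100, preincubated 15 min RT with compound; nitrocefin (2 uL of 800 uM stock) hydrolysis followed by 480 nm absorbance every 20 s over 4 min.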
LT uptake inh = qHTS Assay for Anthrax Lethal Toxin Internalization | Cells, anthrax lethal toxin internalization, FRET ratio (460/530) | Potency, µM (titrated, usually from 40 µM), for the others: at the highest dose activity change, negative = inhibition, hits mostly inhibitors | 0.67% of 70,000 active | AID 912, 2007; also: % is scaled to controls: 0 for no effect and ±100 for the full control effect; nearly all actives have a fitted effect of over 50% in size
AmpC inh no det = Promiscuous and Specific Inhibitors of AmpC Beta-Lactamase (assay without detergent); P00811; AID 585, 2007; 1.8% of 71,000 active; Potency, µM (highest dose often 28.7 µM), without a hit: at the top dose activity change, negative = inhibition; AmpC nitrocefin hydrolysis, absorbance 480 nm, no detergent; also: % of control where 0% means no effect
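Enzyme, pH 7.0 phosphate. Compound titrations were pre-incubated with AmpC for 15 min at room temperature before nitrocefin (stock 800 uM) addition; product formation was recorded at 480 nm every 20 s for 4 min.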
SmPrx2 inh = Schistosoma Mansoni Peroxiredoxins (Prx2); S. mansoni Prx2 activity coupled to TGR/GSH (TGR is thioredoxin glutathione reductase), NADPH fluorescence loss, qHTS; Potency, µM; 0.07% of 65,000 active
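Prx2 activity was followed as the loss of NADPH fluorescence (ex 365/em 450 nm), read every 30 sec for 8 min after H2O2 start. The enzyme mix (50 nM Prx2, 25 nM TGR, GSH, NADPH; pH 7.4 phosphate buffer) was incubated with compound for 15 min at room temperature first.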
* hit, by the source's call; [ ] = another dose, or the depositor's remark. Rows were chosen to be rich in hits. Some 2.4% of all compounds tested hit in one or more screens of this group. Unless noted, calls follow the shape of the full dose curve. Potency is read from the fitted curve at half-maximal effect.

What do the screens show for `COc1ccc(OC)c(C2=NOC(C(=O)Nc3cc(C)nn3-c3ccccc3)C2)c1` (centres undefined)?
AmpC inh det: 11%; LT uptake inh: -12%; AmpC inh no det: 4µM*[single pt active]; SmPrx2 inh: >57

How did COc1ccc(S(=O)(=O)Cc2ccc(C(=O)NCc3ccccn3)o2)cc1 do in these assays?
AmpC inh det: 11%; LT uptake inh: inconclusive; AmpC inh no det: 4µM*[single pt active]; SmPrx2 inh: >57

Results for COc1ccc2[nH]cc(CCNc3ncnc4ccc(-c5cccnc5)cc34)c2c1 ?
AmpC inh det: 9%; LT uptake inh: -10%; AmpC inh no det: 0%; SmPrx2 inh: >57

What do the screens show for `O=c1c(-c2cc(F)cc(F)c2)nc2cnc(N3CCNCC3)nc2n1Cc1ccc(F)cc1`?
AmpC inh det: -2%; LT uptake inh: inconclusive; AmpC inh no det: 80%; SmPrx2 inh: >57

How did COc1ccccc1CNC(=O)c1cc2c(=O)n(C)c3ccccc3c2n1C do in these assays?
AmpC inh det: 11%; LT uptake inh: 3%; AmpC inh no det: 4µM*[single pt active]; SmPrx2 inh: >57

What do the screens show for `CCCCNc1cc(=O)n(C)c(=O)[nH]1`?
AmpC inh det: 11%; LT uptake inh: 6%; AmpC inh no det: 4µM*[single pt active]; SmPrx2 inh: >57

What do the screens show for `CO/N=C(/C(=O)N[C@@H]1C(=O)N2C(C(=O)O)=C(COC(N)=O)CS[C@H]12)c1ccco1`?
AmpC inh det: 0.025µM*; LT uptake inh: -6%; AmpC inh no det: 0.01µM*

What do the screens show for `Cc1sc2nc3ccc(N4CCCC4)nn3c(=O)c2c1C`?
AmpC inh det: 18%; LT uptake inh: -14%; AmpC inh no det: 4µM*[single pt active]; SmPrx2 inh: >57

How did CCOC(=O)N1CCN(S(=O)(=O)c2ccc(C)c(C)c2C)CC1 do in these assays?
AmpC inh det: -9%; LT uptake inh: 17%; AmpC inh no det: 63%; SmPrx2 inh: >57

How did O=C(CSc1nnnn1-c1ccccc1)Nc1nsc(-c2ccccc2)n1 do in these assays?
AmpC inh det: -2%; LT uptake inh: -24%; AmpC inh no det: -15%; SmPrx2 inh: >57

Results for O=C1/C(=C/c2ccccc2)[C@@H](NC2CCCCC2)c2ccccc21 ?
AmpC inh det: -2%[5.75 µM]; LT uptake inh: 4µM*; AmpC inh no det: 9%[5.75 µM]

How did CC1=C(C(=O)NC(C)C)C2(CCC(C)CC2)OC1=O (centres undefined) do in these assays?
AmpC inh det: 19%; LT uptake inh: -6%; AmpC inh no det: 4µM*[single pt active]; SmPrx2 inh: >57

How did COc1ccc(S(=O)(=O)Cc2ccc(C(=O)NC3CC3)o2)cc1 do in these assays?
AmpC inh det: 4%; LT uptake inh: 9%; AmpC inh no det: 0%; SmPrx2 inh: >57

How did CCn1cc(C(=O)O)c(=O)c2cc(S(=O)(=O)N(C)C)ccc21 do in these assays?
AmpC inh det: 9%; LT uptake inh: -9%; AmpC inh no det: 0%; SmPrx2 inh: >57

What do the screens show for `COC(=O)C1CCN(C(c2cc(OC)c(OC)c(OC)c2)c2sc3nc(C)nn3c2O)CC1` (centres undefined)?
AmpC inh det: 9%; LT uptake inh: -4%; AmpC inh no det: 10%; SmPrx2 inh: >57

How did CC1(C)CCC(=O)N[C@H]1CC(=O)C[C@H]1NC(=O)CCC1(C)C do in these assays?
AmpC inh det: -3%[5.75 µM]; LT uptake inh: 5%[8 µM]; AmpC inh no det: -8%[5.75 µM]; SmPrx2 inh: >57

Results for COc1ccccc1Nc1nc(-c2cccs2)cs1 ?
AmpC inh det: -5%; LT uptake inh: inconclusive; AmpC inh no det: 7.9µM*[single pt active]

How did COc1ccc(N2CSC3=C(C#N)C(c4cc(OC)c(OC)cc4OC)CC(=O)N3C2)c(OC)c1 (centres undefined) do in these assays?
AmpC inh det: 12%; LT uptake inh: -13%; AmpC inh no det: 96%; SmPrx2 inh: >57

Results for CCCNC(=O)CS(=O)Cc1nc(-c2ccccc2C)oc1C (centres undefined) ?
AmpC inh det: 13%; LT uptake inh: inconclusive; AmpC inh no det: 4µM*[single pt active]; SmPrx2 inh: >57

What do the screens show for `O=C(Nc1nc2c(s1)CCCC2)c1ccc2ncsc2c1`?
AmpC inh det: 13%; LT uptake inh: 10µM*; AmpC inh no det: 78%; SmPrx2 inh: >57

How did COc1ccc(-c2cc(C(F)(F)F)nc(S(=O)(=O)CCC(=O)N3CCOCC3)n2)cc1 do in these assays?
AmpC inh det: 4%; LT uptake inh: inconclusive; AmpC inh no det: 67%; SmPrx2 inh: >57

Results for CCCCCCCCCCCCCCCCCCNC(=O)OC[C@@H](COP(=O)([O-])OCC[n+]1ccsc1)OC ?
AmpC inh det: -3%; LT uptake inh: -1%; AmpC inh no det: 31%; SmPrx2 inh: >57

How did NC(N)=N[C@H](CC(=O)O)c1ccccc1 do in these assays?
AmpC inh det: -1%[5.75 µM]; LT uptake inh: -10%[8 µM]; AmpC inh no det: -5%[5.75 µM]; SmPrx2 inh: >57

What do the screens show for `COc1ccc(-c2noc(CN(C)S(=O)(=O)c3ccc(Cl)cc3)n2)cc1OC`?
AmpC inh det: -5%; LT uptake inh: 13µM*; AmpC inh no det: 104%; SmPrx2 inh: >57

How did COCCNC(=O)c1ccc(CS(=O)(=O)c2c(Cl)cccc2Cl)o1 do in these assays?
AmpC inh det: 7%; LT uptake inh: 1%; AmpC inh no det: 20%; SmPrx2 inh: >57

How did N=C1Sc2ccccc2C2=NCCCN12 do in these assays?
AmpC inh det: -1%; LT uptake inh: 0.025µM*; AmpC inh no det: -13%; SmPrx2 inh: >57

How did C=CC1=C(C)C2=NC1=CC1=NC(=CC3=NC(=CC4=NC(=C2)C(C)=C4CCC(=O)O)C(CCC(=O)O)=C3C)C(C=C)=C1C.[Zn] do in these assays?
AmpC inh det: -12%; LT uptake inh: 16µM*; AmpC inh no det: 78%; SmPrx2 inh: >57

Results for COc1ccc2[nH]cc(CCNc3ccnc(-c4ccoc4)n3)c2c1 ?
AmpC inh det: 10%; LT uptake inh: inconclusive; AmpC inh no det: -23%; SmPrx2 inh: >57

Results for COC(=O)C1=C2N(Cc3ccccc3)C(C)=C(C(=O)OC)C(c3ccccc3)N2C(=O)[C@](O)(C(=O)OC)C1 (some centres undefined) ?
LT uptake inh: 1%[8 µM]

What do the screens show for `CCN1CCN(C(=O)CSCc2nc(-c3ccc(OC)c(OC)c3)oc2C)CC1`?
AmpC inh det: 11%; LT uptake inh: inconclusive; AmpC inh no det: 4µM*[single pt active]; SmPrx2 inh: >57

How did CC1Cc2ccccc2N1C(=O)CSc1nnc(NC(=O)Cc2cccs2)s1 (centres undefined) do in these assays?
AmpC inh det: 8%; LT uptake inh: inconclusive; AmpC inh no det: 13µM*[single pt active]; SmPrx2 inh: >57

How did S=C(Nc1ccc2cn[nH]c2c1)Nc1ccc2cn[nH]c2c1 do in these assays?
AmpC inh det: -4%[5.75 µM]; LT uptake inh: 0%[8 µM]; AmpC inh no det: -13%[5.75 µM]; SmPrx2 inh: >57

Screening data deposited in PubChem by National Center for Advancing Translational Sciences (NCATS).
